Measured values taken from PubChem BioAssay AID485313 (National Center for Advancing Translational Sciences (NCATS), 2010).
Among all 320,000 compounds or so, about 7,600 (2.4%) were called active. Where a call stands in place of a potency, no number is given. Roughly 3% stayed inconclusive and do not appear here. The call rests on the fitted dose curve; in most records, active means well fitted activation curve with a large enough effect; inconclusive means small, poorly fitted or top-dose-only effect; inactive means no such curve, though single readings can be large or run the other way. The sample as a whole holds a higher share of actives than the screen did.

Test: qHTS Assay for NPC1 Promoter Activators; further: nearly all actives have a fitted effect of over 60% in size;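 on activation: reporter is driven by a mutant NPC1 promoter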
Conditions: Huh7 NPC1 promoter luciferase reporter, 24 h; series mostly up to 9.22 µM
Method in brief: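 Huh7 reporter cells (NPC1 promoter driving luciferase) are dosed with compound for 24 h at 37 °C, 5% CO2; luciferase detection reagent is then added and luminescence measured after 10 min at ambient temperature.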
Potency means the concentration at half of the fitted maximal effect.

Structure (SMILES)	Potency
O=C(NCc1cccnc1)c1nc(-c2cccs2)no1	inactive
Cc1cc(C)cc(NC(=O)C(c2ccccc2)N2CCN(CC(=O)N3CCCC3)CC2)c1 (centres undefined)	inactive
Cc1ccccc1Nc1nc(N)nc(CSc2nnc3ccccn23)n1	inactive
NC(=O)c1ccsc1NC(=O)COC(=O)COc1ccc(C=O)cc1	inactive
CC(=O)c1ccc(S(=O)(=O)NCCC(=O)N2CCN(c3ccccn3)CC2)cc1	inactive
COc1ccc(S(=O)(=O)N2CCN(C(C)C(=O)Nc3ccc(C(C)C)cc3)CC2)cc1 (centres undefined)	inactive
Cc1ccc(CNC(=O)c2cc(-c3ccccc3C)n(CC3CC(c4cccc([N+](=O)[O-])c4)=NO3)n2)cc1 (centres undefined)	inactive
COc1cc2c(cc1OC)CN(C(C)C(=O)Nc1cccc(S(=O)(=O)N3CCOCC3)c1)CC2 (centres undefined)	inactive
O=C(Nc1ccncc1)c1c(F)cccc1F	inactive
CCC(=O)Nc1ccc(C(=O)Nc2cccc(OC)c2)cc1	inactive
O=C(NC1CCCCCC1)c1cccnc1Sc1ccc(Cl)cc1	inactive
Cc1cccc(C)c1OCCN1CCOCC1	inactive
CC(C)CN(C(=O)CSc1nncn1C)C1CCS(=O)(=O)C1 (centres undefined)	inactive
COc1ccc(-n2c(-c3ccc(OC)c(OC)c3)n[nH]c2=S)cc1	inactive
O=C(c1cc2ccccc2o1)N1CCN(S(=O)(=O)c2ccc(Cl)s2)CC1	inactive
O=C(/C=C/c1cnc2ccccc2n1)NC1CCCCCC1	3.55 µM (active)
CCOC(=O)C1CCN(S(=O)(=O)c2ccc3c(c2)N(C(C)=O)CCO3)CC1	inactive
COc1ccc2nc(NC3=NCN(CC4CCCO4)CN3)nc(C)c2c1 (centres undefined)	inactive
COc1ccc(OC)c(/C=C/C(=O)OCC(=O)Nc2ccc3c(c2)OCCO3)c1	inactive
N#Cc1ccccc1S(=O)(=O)N1CCN(C(=O)c2cc(-c3ccccc3)nn2-c2ccccc2)CC1	inactive
CC(=O)c1cc2c(cc1N)OCO2	inactive
CN(C)S(=O)(=O)c1ccc2oc(SCC(=O)Nc3ccccc3F)nc2c1	3.16 µM (active)
COc1ccc(S(=O)(=O)N2CCOCC2)cc1C(=O)Nc1nc2ccccc2s1	inactive
O=C(Nc1cccc(F)c1)NC1CCCCCCC1	2.51 µM (active)
CC1CC(=O)Nc2ccccc2N1C(=O)COc1ccc2cc(Br)ccc2c1 (centres undefined)	inactive
CC(=O)Nc1ccc(C(=O)Nc2nc(-c3cc(C)n(Cc4ccccc4)c3C)cs2)cc1	inactive
COC(=O)c1cc(Oc2ccc(S(=O)(=O)N3CCOCC3)cc2[N+](=O)[O-])cc(C(=O)OC)c1	inactive
Brc1ccc(-c2noc(-c3ccccc3)n2)o1	2.24 µM (active)
Cc1ccc(-n2c(C)cc(C(=O)CSc3nnc4ccccn34)c2C)cc1	0.891 µM (active)
